Reference: PubChem BioAssay
Unmarked numbers belong to inactive results. No rule for the calls is given here.

Assay: inhibitors of hydroxyurea-induced Chk1 phosphorylation, primary screen, imaging, HeLa, phospho-Chk1 nuclear intensity (AID 1187); also: test concentration not given here
Conditions: hydroxyurea-induced phospho-Chk1 immunofluorescence imaging, higher = more signal

Row | Compound | z-score
1 | COCCOC(=O)N1C(=O)[C@@]2(c3cc(C#CCC(C(=O)OC)C(=O)OC)ccc31)[C@H](C(N)=O)[C@H]1C(=O)O[C@H](c3ccccc3)[C@H](c3ccccc3)N1[C@@H]2c1ccccc1OCCO | -1.57
2 | C=C(COC)/C(=C/C[C@@H](OC(C)=O)c1cccc(OCCO)c1)c1cnc2ccccc2c1 | -0.181
3 | CC(C)[Si](C#Cc1ccccc1)(O[C@H](c1ccccc1)c1cn(Cc2ccccc2)nn1)C(C)C | 0.124
4 | C[C@]1(C(=O)O)c2ccccc2C(=O)N(Cc2cc(C(F)(F)F)cc(C(F)(F)F)c2)[C@H]1c1ccc(CO)cc1 | 0.362
5 | [N-]=[N+]=NCc1ccccc1[C@H]1OC(c2ccc(OCCCO)cc2)=N[C@@]1(CCS(=O)(=O)c1ccccc1)C(=O)NCCN1CCOCC1 | -0.0229
6 | C=CC[C@@]1(C(=O)NCCCOC)N=C(c2ccc(OCCCO)cc2)O[C@@H]1c1ccccc1CN=[N+]=[N-] | -0.721
7 | CC(=O)NCCCC[C@@H]1NC(=O)[C@H]2C[C@@H](C(=O)O)[C@@H](c3cccc(OCCO)c3)N2C1=O | -0.347
8 | C=CCNC(=O)[C@H]1[C@@H]2C(=O)O[C@@H](c3ccccc3)[C@@H](c3ccccc3)N2[C@@H](c2ccc(O)cc2)[C@]12C(=O)Nc1ccccc12 | 0.432
9 | Cc1ccc(S[C@]2(C(=O)NC(C)C)CC(=O)N(Cc3ccccc3)[C@@H]2c2ccc(CO)cc2I)cc1 | -0.268
10 | COC(=O)c1ccc(OC)c(/C=C\CC(OC(=O)c2ccncc2)c2ccccc2)c1 (stereo unspecified) | -0.432
11 | COc1ccc([Si](C)(C)[C@H]2[C@H](CC(=O)N(CCO)Cc3ccccc3)O[C@@]3(C(=O)N(Cc4ccc(N5C(=O)c6cccc7cccc5c67)cc4)c4ccccc43)[C@@H]2C)cc1 | -0.393
12 | C=C(C)C1CN([C@H](CO)c2ccccc2)C(=O)/C1=C\c1ccccc1 (stereo partly specified) | -0.234
13 | C[N+](C)(C)CCCC[C@@H]1NC(=O)[C@H]2C[C@@H](C(=O)NCCCCCN)[C@@H](c3ccc(O)cc3)N2C1=O | 0.79
14 | CC(=O)NCCCC[C@@H]1NC(=O)[C@H]2C[C@@H](C(=O)NCCCCCN)[C@@H](c3ccc(O)cc3)N2C1=O | -0.163
15 | O=C1c2ccccc2[C@](Cc2ccccc2I)(C(=O)NCCN2CCOCC2)[C@H](c2ccc(CO)cc2)N1Cc1ccccc1C(F)(F)F | -0.105
16 | CCOC(=O)C[C@H]1[C@H](OC(=O)c2ccc(-c3ccccc3)cc2)[C@@H](NC(=O)c2ccc(-c3ccccc3)cc2)c2cc(OCCCO)ccc2N1C(=O)c1ccccc1 | 0.205
17 | COC(=O)C1=CC(CCCO)=CC(c2ccc(CN3CCCC3)cc2)N(C)C=C1C(=O)OC (stereo unspecified) | -0.428
18 | CCCC1(C(=O)OC)C=C2C(=C(C(C)C)C(=O)C2C)CN1 (stereo unspecified) | 0.473
19 | C=CCOC(=O)[C@H]1[C@@H]2C(=O)O[C@@H](c3ccccc3)[C@@H](c3ccccc3)N2[C@@H](c2ccc(OCCOC(=O)[C@H]3C[C@H]4C(=O)NCC(=O)N4[C@H]3c3cccc(OCCO)c3)cc2)[C@]12C(=O)Nc1ccc(I)cc12 | -1.12
20 | C=CCNC(=O)[C@H]1[C@@H]2C(=O)O[C@@H](c3ccccc3)[C@@H](c3ccccc3)N2[C@@H](c2ccc(O)cc2)[C@]12C(=O)N(C(=O)OCCOC)c1ccc(C#Cc3ccc(OC)cc3)cc12 | 0.21
21 | CS(=O)(=O)CCOC(=O)C1=CC(CCCO)=CC(C2CC2)N(Cc2sc3ccccc3c2Cl)C=C1C(=O)OCCS(C)(=O)=O (stereo unspecified) | -0.0474
22 | CC(C)(C)OC(=O)CC[C@@]1(C(=O)N2CCOCC2)N=C(c2ccc(OCCCO)cc2)O[C@@H]1c1ccccc1CN=[N+]=[N-] | 0.291
23 | CN1C(=O)C2C=CC(C(O)c3ccc(I)cc3)N(N(c3ccccc3)c3ccccc3)C2C1=O (stereo unspecified) | -1.1
24 | CC(C)(C)OC(=O)N1[C@@H](C=C(Br)Br)COC1(C)C | -0.129
25 | CCCN1C(=O)[C@@]2(c3ccc([N+](=O)[O-])cc3)CC(=O)N(C3CCCCC3)[C@@H]2c2ccc(CO)cc21 | 0.105
26 | C=CCNC(=O)[C@H]1[C@@H]2C(=O)O[C@@H](c3ccccc3)[C@@H](c3ccccc3)N2[C@@H](c2ccc(OCCO)cc2)[C@]12C(=O)N(C(=O)OCCOC)c1ccc(C#CCC(C(=O)OC)C(=O)OC)cc12 | 0.475
